Test results reported in the supplement of paper PMC12067093, “Discovery and optimisation of a covalent ligand for TRIM25 and its application to targeted protein ubiquitination” (Chemical Science, 2025).
Of roughly 21,000 targets only a part is listed; those with the largest changes were picked by preference.

Compound: CC1Cc2ccccc2N1C(=O)C1CCCN(C1)C(=O)CCl (mixture of isomers) [TRIM25 ligand 11 (diastereomer mixture)]
Assay: probe-labelled cysteine peptide fold change vs DMSO (competition) (log2 fold change); higher = less target engagement (more negative = stronger competition)
Details: THP-1, incubation time: 4 h
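Also: competitive chemoproteomic profiling in live THP-1 cells with an iodoacetamide desthiobiotin (IA-DTB) probe, comparing probe-labelled peptide intensities in compound-treated cells against DMSO-treated controls.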

Sequence of UniProt Q96DI7 (Q96DI7 whole entry, looked up): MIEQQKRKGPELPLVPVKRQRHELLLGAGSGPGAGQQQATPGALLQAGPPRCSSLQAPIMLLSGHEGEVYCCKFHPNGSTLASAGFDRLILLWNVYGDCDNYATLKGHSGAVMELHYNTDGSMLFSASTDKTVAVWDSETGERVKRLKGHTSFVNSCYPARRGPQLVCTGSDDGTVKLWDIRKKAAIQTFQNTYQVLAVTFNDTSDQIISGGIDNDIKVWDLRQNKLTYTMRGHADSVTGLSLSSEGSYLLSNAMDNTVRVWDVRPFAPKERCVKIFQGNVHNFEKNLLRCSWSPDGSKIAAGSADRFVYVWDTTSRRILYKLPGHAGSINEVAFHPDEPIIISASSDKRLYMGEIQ
Sequence of UniProt P60903 (P60903 whole entry): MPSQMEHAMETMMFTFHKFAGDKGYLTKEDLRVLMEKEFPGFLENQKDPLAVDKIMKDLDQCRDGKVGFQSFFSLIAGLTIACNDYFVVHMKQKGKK
Sequence of UniProt Q99590 (Q99590 whole entry, looked up): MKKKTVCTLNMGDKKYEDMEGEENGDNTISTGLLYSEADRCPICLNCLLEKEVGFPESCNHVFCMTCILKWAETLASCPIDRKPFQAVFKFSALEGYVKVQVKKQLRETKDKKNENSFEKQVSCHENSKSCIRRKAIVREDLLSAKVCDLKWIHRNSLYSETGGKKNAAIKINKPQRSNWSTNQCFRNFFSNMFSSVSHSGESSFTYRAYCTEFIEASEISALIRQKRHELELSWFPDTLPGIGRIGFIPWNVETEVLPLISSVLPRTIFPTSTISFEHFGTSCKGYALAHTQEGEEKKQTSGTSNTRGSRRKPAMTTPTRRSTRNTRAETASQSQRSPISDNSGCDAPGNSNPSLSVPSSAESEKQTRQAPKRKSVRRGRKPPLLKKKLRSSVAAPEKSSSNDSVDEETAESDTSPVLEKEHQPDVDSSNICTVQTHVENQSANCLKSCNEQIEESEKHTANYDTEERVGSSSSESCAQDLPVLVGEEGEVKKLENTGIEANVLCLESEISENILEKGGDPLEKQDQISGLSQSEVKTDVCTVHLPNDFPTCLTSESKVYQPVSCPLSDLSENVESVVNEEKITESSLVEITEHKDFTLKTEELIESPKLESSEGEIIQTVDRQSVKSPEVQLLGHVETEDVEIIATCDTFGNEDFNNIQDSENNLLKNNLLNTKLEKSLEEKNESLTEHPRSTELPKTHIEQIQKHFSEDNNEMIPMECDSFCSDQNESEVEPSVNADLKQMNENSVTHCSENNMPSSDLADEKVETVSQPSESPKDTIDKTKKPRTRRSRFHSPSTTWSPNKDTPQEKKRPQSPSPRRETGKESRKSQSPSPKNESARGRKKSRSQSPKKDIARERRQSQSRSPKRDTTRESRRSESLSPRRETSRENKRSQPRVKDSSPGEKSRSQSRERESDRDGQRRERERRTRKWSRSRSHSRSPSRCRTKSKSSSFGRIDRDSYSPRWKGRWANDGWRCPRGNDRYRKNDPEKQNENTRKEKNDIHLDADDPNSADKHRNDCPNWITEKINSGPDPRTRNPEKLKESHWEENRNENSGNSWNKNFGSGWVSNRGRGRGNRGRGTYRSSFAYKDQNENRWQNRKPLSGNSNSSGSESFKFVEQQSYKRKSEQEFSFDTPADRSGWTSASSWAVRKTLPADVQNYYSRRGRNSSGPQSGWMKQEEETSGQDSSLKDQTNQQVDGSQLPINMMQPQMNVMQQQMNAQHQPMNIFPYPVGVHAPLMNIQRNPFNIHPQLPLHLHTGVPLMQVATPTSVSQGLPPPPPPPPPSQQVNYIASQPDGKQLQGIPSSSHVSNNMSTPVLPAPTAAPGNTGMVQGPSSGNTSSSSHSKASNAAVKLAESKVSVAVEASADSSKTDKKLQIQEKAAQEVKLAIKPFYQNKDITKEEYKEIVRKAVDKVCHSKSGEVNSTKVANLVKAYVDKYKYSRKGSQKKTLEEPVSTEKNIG
Sequence of UniProt Q9Y230 (Q9Y230 whole entry, looked up): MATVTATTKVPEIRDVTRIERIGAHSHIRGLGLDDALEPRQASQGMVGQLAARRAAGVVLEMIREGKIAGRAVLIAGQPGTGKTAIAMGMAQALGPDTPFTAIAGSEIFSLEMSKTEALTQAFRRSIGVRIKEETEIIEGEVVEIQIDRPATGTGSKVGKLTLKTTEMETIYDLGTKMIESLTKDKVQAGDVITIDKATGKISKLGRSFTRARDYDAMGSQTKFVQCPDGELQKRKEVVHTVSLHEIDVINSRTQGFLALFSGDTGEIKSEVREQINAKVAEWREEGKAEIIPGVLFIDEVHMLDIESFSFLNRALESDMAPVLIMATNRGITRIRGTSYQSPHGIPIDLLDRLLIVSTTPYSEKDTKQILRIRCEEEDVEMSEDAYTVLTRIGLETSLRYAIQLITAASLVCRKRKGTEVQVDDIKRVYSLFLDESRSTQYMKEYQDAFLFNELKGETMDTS
Sequence of UniProt Q9UPW6 (Q9UPW6 whole entry, looked up): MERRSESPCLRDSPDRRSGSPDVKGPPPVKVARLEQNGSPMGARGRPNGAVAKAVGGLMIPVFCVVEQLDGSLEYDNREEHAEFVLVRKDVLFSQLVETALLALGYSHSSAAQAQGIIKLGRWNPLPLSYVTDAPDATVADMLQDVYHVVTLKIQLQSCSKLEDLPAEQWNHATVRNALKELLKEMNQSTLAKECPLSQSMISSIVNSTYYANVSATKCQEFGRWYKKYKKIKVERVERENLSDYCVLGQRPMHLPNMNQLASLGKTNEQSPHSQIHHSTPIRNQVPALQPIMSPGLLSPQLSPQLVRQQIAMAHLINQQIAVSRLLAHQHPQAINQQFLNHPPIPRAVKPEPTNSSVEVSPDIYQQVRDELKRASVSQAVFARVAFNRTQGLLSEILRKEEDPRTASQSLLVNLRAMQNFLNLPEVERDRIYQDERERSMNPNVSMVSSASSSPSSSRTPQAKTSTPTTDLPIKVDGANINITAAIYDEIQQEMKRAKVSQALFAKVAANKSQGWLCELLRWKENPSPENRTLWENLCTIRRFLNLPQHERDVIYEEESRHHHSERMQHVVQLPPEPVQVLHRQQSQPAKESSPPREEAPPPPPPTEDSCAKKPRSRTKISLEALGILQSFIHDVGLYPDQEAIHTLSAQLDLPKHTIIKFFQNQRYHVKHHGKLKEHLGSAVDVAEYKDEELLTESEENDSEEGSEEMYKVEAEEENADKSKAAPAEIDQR
Sequence of UniProt P53992 (P53992 whole entry, looked up): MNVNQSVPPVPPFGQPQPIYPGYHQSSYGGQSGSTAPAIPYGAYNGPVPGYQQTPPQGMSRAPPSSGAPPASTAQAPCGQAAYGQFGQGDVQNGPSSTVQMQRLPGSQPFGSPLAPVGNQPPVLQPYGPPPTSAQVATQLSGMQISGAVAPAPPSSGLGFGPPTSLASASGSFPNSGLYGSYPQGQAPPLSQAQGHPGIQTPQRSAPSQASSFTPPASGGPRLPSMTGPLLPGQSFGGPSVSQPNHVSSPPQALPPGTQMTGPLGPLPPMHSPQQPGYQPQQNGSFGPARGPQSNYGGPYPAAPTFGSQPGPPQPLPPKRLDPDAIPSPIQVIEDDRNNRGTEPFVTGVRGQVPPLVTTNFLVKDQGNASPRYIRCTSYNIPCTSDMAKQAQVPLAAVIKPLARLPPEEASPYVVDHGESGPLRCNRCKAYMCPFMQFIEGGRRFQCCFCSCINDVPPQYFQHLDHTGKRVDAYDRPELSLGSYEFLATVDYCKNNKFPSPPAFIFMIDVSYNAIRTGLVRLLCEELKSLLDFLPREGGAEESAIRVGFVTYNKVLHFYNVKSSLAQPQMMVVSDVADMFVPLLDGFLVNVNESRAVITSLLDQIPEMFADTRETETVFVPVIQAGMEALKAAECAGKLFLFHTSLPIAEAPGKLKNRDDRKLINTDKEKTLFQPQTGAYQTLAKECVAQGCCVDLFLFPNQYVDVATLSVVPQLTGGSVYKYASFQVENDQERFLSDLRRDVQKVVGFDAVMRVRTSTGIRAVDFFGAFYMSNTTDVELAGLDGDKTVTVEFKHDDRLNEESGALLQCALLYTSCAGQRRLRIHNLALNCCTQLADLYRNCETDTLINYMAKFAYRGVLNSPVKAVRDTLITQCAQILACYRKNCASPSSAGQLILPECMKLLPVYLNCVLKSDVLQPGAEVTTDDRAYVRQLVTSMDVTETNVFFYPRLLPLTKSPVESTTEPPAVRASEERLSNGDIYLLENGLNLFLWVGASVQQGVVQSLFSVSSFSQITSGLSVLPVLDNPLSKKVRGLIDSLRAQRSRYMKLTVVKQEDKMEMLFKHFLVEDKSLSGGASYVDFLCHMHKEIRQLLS
Sequence of UniProt Q99442 (Q99442 whole entry): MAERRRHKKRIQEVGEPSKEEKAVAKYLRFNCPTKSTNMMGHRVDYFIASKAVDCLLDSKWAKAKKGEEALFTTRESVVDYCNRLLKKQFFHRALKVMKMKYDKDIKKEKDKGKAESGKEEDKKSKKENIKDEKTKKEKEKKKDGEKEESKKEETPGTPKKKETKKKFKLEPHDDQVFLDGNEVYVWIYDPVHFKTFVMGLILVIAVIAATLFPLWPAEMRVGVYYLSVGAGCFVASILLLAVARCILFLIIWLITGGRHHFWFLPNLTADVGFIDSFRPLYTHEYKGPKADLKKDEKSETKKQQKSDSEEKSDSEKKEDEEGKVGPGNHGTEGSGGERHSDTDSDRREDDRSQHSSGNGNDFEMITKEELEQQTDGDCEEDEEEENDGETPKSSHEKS
Sequence of UniProt Q9NXA8 (Q9NXA8 whole entry, looked up): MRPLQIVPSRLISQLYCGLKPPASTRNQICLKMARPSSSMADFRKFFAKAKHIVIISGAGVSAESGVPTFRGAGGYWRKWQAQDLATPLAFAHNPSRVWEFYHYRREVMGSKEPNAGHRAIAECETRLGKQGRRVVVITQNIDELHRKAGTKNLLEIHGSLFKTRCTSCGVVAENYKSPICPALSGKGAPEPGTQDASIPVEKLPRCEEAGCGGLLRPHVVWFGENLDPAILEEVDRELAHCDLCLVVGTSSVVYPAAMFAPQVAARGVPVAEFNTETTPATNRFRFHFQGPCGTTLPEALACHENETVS

Target | probe-labelled cysteine peptide fold change (10 µM) | probe-labelled cysteine peptide fold change (50 µM)
SMAD4_Q13485_391_GVQLECK (UniProt Q13485) | 0.0468 | 0.21
SEL1L3_Q68CR1_475_QEACHLHNSYLDLQR (UniProt Q68CR1) | -0.0373 | -0.0246
SPECC1_Q5M775_633_EICDHQAEQLSR (UniProt Q5M775) | -0.00943 | -0.0553
SEC24C_P53992_493_RVDAYDRPELSLGSYEFLATVDYCK (UniProt P53992) | -0.123 | 0.0859
SORD_Q00796_179_VLVCGAGPIGMVTLLVAK (UniProt Q00796) | -0.904 | -0.915
SLC4A1AP_Q9BWU0_399_EGEELEYEFDEQGHSTWLCR (UniProt Q9BWU0) | -0.0527 | 0.0332
SIRT5_Q9NXA8_293+303_FHFQGPCGTTLPEALACHENETVS (UniProt Q9NXA8) | 0.203 | -0.0498
RUVBL2_Q9Y230_227_FVQCPDGELQK (UniProt Q9Y230) | 0.151 | -0.0879
S100A10_P60903_62_DLDQCR (UniProt P60903) | -0.0944 | -0.0317
RSBN1_Q5VWQ0_282_EVQTVCAGLTR (UniProt Q5VWQ0) | 0.00457 | -0.119
SCAF11_Q99590_553_TDVCTVHLPNDFPTCLTSESK (UniProt Q99590) | 0.0519 | -0.221
SEC23A_Q15436_88_LWACNFCYQR (UniProt Q15436) | 0.0643 | 0.249
SATB2_Q9UPW6_159_IQLQSCSK (UniProt Q9UPW6) | 0.071 | -0.00125
SON_P18583_1551_EMEHNTVCAAGTSPVGEIGEEK (UniProt P18583) | 0.0276 | -0.264
RPP40_O75818_235_DLQCPVLQSSELEGTPEVSCR (UniProt O75818) | 0.892 | 0.729
SCAPER_Q9BY12_336_DSLHSCDHPLAEK (UniProt Q9BY12) | -0.0351 | -0.308
SETDB1_Q15047_1207_QFYDGEESCYIIDAK (UniProt Q15047) | -0.0777 | -0.0706
SLC25A5_P05141_257_KGTDIMYTGTLDCWR (UniProt P05141) | -0.0817 | -0.062
SEC63_Q9UGP8_490_EQSICAAEEQPAEDGQGETNK (UniProt Q9UGP8) | 0.0683 | -0.228

Target | probe-labelled cysteine peptide fold change (10 µM) | probe-labelled cysteine peptide fold change (50 µM)
RPS5_P46782_155_VNQAIWLLCTGAR (UniProt P46782) | 0.00589 | 0.118
SFMBT2_Q5VUG0_796_CPPTKPEGTEDTKQEEEERLVLESNPLEWTVTDVVR (UniProt Q5VUG0) | -0.043 | -0.0391
SIL1_Q9H173_408_VLQTLGVLLTTCR (UniProt Q9H173) | 0.0793 | 0.848
SEC23B_Q15437_40_MVVPLACLLTPLK (UniProt Q15437) | -0.0615 | -0.0659
SNX14_Q9Y5W7_593_IPVFCIDVER (UniProt Q9Y5W7) | 0.3 | 0.776
SBF1_O95248_987_SCTFQLLK (UniProt O95248) | -0.0361 | 0.064
SETD3_Q86TU7_36_CSSPAPGPGK (UniProt Q86TU7) | -0.0972 | -0.145
SLFN11_Q7Z7L1_322_VNPFCCAVFSEAPNSWIVEDK (UniProt Q7Z7L1) | 0.661 | 0.447
SNRNP40_Q96DI7_72_CSSLQAPIMLLSGHEGEVYCCK (UniProt Q96DI7) | 0.165 | 0.0428
RSBN1_Q5VWQ0_671_IQLCDNDIYFIPR (UniProt Q5VWQ0) | 0.00486 | 0.13
SLC4A7_Q9Y6M7_120_VQFILGTEDDDEEHIPHDLFTEMDELCYR (UniProt Q9Y6M7) | 0.222 | -0.577
SPATA5_Q8NB90_574_VLCNEAGLCALRR (UniProt Q8NB90) | -0.161 | -0.0738
SEC62_Q99442_55_AVDCLLDSK (UniProt Q99442) | -0.122 | -0.249
SMAD4_Q13485_127_CDSVCVNPYHYER (UniProt Q13485) | 0.000739 | 0.0905
SMCHD1_A6NHR9_474_RPIFECFWNGR (UniProt A6NHR9) | -0.00857 | 0.0994
SIPA1_Q96FS4_467_AHTPCTPHTTYR (UniProt Q96FS4) | 0.187 | 0.0943
SNTB1_Q13884_515_DGEIQLDLHSCPK (UniProt Q13884) | 0.144 | 0.6
SEC23B_Q15437_434_GPCVSENELGVGGTSQWK (UniProt Q15437) | 0.0914 | 0.096
SETDB1_Q15047_582_LFYLPHVCSYTCLSR (UniProt Q15047) | -0.142 | -0.048
